Screening results deposited in PubChem by National Center for Advancing Translational Sciences (NCATS).
Pf growth 48h = Primary qHTS for delayed death inhibitors of the malarial parasite plastid, 48 hour incubation; P. falciparum luciferase growth in erythrocytes, 48 h; Potency, µM (doses to about 28.7 µM), most hits filed as inhibitors; 310,000 compounds, 5.9% hits
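Read-out is firefly luciferase luminescence from an integrated reporter in P. falciparum, so falling signal marks reduced parasite growth. Infected erythrocytes were at 2% hematocrit and 0.1% parasitemia (final) in Albumax-supplemented RPMI 1640.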
Shiga inhibitor = A qHTS for Small Molecule Inhibitors of Shiga Toxin | inhibition, % at 38.7 µM | Vero cells, Shiga toxin protein synthesis inhibition reporter | AID 2315, 2010 | 290,000 compounds, 9.2% hits; in the data active = inhibition mostly above about 28%, no sharp cut-off; inactive = mostly below about 43%
HCV inhibitor = qHTS Assay for Inhibitors of Hepatitis C Virus (HCV); Huh7.5.1 HCVcc-Cre infection, luciferase reporter, 44 h; Potency, µM (series often up to 41.8 µM), hits mostly inhibitors; 340,000 compounds, 3.4% hits
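Cells (1,000/well) were plated 4 h before compound, then infected with HCVcc-Cre virus (~0.5 moi). After 44 h further culture, infection was read as luciferase luminescence following a 15 min substrate incubation at room temperature.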
CHX counter = Cycloheximide Counterscreen for Small Molecule Inhibitors of Shiga Toxin; cell reporter, cycloheximide protein synthesis inhibition counterscreen; max response, %; 300,000 compounds, 12% hits; in the data active = max response mostly above about 13%, no sharp cut-off; inactive = mostly below about 14%; note: read at 38.3 µM for the half of the compounds with a filed dose
Pf growth 96h = Primary qHTS for delayed death inhibitors of the malarial parasite plastid, 96 hour incubation; 320,000 compounds, 6.9% hits; Potency, µM (series often up to 28.7 µM), actives largely listed as inhibitors; AID 504834, 2011; P. falciparum luciferase reporter growth, 96 h
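Readout is luminescence from an integrated firefly luciferase in P. falciparum. Red cells, 2% hematocrit and 0.05% parasitemia final, were cultured with compound through two parasite generations (96 hours) at 37 C, 5% CO2.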
AMA1-RON2 inh = qHTS for Inhibitors of AMA1-RON; Towards Development of Antimalarial Drug Lead: Primary Screen; Potency, µM (highest dose often 58.2 µM), most hits filed as inhibitors; AlphaScreen AMA1-biotinylated RON2 peptide binding; Plasmodium falciparum AMA1 (3D7) - RON2 peptide interaction; 360,000 compounds, 0.2% hits; AID 720542, 2013; note: nearly all actives have a fitted effect of over 45% in size
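AMA1 (3D7) with his tag at 25 nM final met compounds first, then biotinylated RON2 peptide at 25 nM; detection used donor plus acceptor beads, 10 µg/mL apiece, read by AlphaScreen after 30 min at room temperature.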
Of the large screens only hits and unclear results are named; the others gave an inactive call. An excerpt weighted towards active compounds, which were near 21% of everything screened. Unless noted, calls come from the whole dose curve; as a rule, active = well fitted curve in the direction sought with a large enough effect; inconclusive = small, poorly fitted or top-dose-only effect, or another doubt; inactive = no such curve, though single readings can be large; an effect the other way counts as inactive or inconclusive.

CCOC(=O)c1c(NC(NC(=O)C(C)C)C(Cl)(Cl)Cl)sc2c1CCC2 (stereo not drawn)	Pf growth 48h inconclusive, HCV inhibitor inconclusive, CHX counter 15
Cc1ccc2c(c1)sc1nncn12	none (no result: Pf growth 48h, Shiga inhibitor, HCV inhibitor, CHX counter, Pf growth 96h)
CCOC(=O)c1oc2nc3c(cc2c1N)CCCC3	Shiga inhibitor 77, CHX counter 50, Pf growth 96h 12µM
CCN(CC)C(=S)SCC(=O)c1ccc(Br)cc1	Shiga inhibitor 167, CHX counter 107
COCc1cccc(-c2csc(C(C)(O)c3ccc(OC)cc3)n2)c1 (stereo not drawn)	none (no result: Pf growth 48h, Shiga inhibitor, HCV inhibitor, CHX counter, Pf growth 96h)
COc1ccccc1CNC(=S)Nc1ccc2nc(N3CCN(C)CC3)cc(C)c2c1	Pf growth 48h 6.6µM
O=C(NC(O)C(=O)c1ccc(F)cc1)c1ccc(F)cc1 (stereo not drawn)	Pf growth 96h inconclusive
Cc1csc(NC(=O)CSc2nnc(-c3cc(C)on3)o2)n1	CHX counter 15.1
CCOc1ccc(CN2CCN(S(=O)(=O)c3ccc(NC(C)=O)cc3)CC2)cc1	Pf growth 48h inconclusive, HCV inhibitor inconclusive
O=C(Nc1cccnc1)c1cc(-c2ccccc2O)on1	Shiga inhibitor 77, CHX counter 48
Cc1ccc(NC(=O)Nc2cccc([N+](=O)[O-])c2)cc1F	Shiga inhibitor 53.9, HCV inhibitor 11.2µM, CHX counter 31.1, Pf growth 96h inconclusive
COc1ccc(-c2cc(C(F)(F)F)n3nc(C(=O)N(C)Cc4ccccc4)cc3n2)cc1OC	Pf growth 48h 6.6µM, HCV inhibitor 10µM
COc1ccc(CNC(=O)CCN2C(=O)[C@@H]3Cc4ccccc4CN3C2=O)cc1	HCV inhibitor inconclusive, Pf growth 96h inconclusive
CCC(C)NC(=S)Nc1ccc(C(=O)OC)cc1 (stereo not drawn)	Shiga inhibitor 56.1, HCV inhibitor inconclusive, CHX counter 25.8, Pf growth 96h inconclusive
COC(=O)N/N=C/c1cc(Cl)c(OCc2ccccc2F)c(OC)c1	Pf growth 48h inconclusive, HCV inhibitor inconclusive
CN(C(=O)c1cc2ccccc2o1)c1c(N)n(Cc2ccccc2)c(=O)[nH]c1=O	none (no result: Pf growth 48h, Shiga inhibitor, CHX counter, Pf growth 96h)
CCN(CC)c1ccc(C=Nc2cccc(S(=O)(=O)N3CCOCC3)c2)c(O)c1	none (no result: Pf growth 48h, Shiga inhibitor, CHX counter, Pf growth 96h)
CCOC(=O)C1=CCC(c2cccn2C(=O)OC(C)(C)C)N(S(=O)(=O)c2ccc(C)cc2)C1 (stereo not drawn)	none (no result: Pf growth 48h, Shiga inhibitor, HCV inhibitor, CHX counter, Pf growth 96h)
O=C(N/N=C/c1ccc(Br)s1)c1ccccn1	Shiga inhibitor 84.1, CHX counter 47.5
Cc1ccc(S(=O)(=O)NC(C)C(=O)NC(C)c2cccs2)cc1 (stereo not drawn)	none
COc1ccc(CN2CC(C(=O)NCCC(C)C)CC2=O)cc1 (stereo not drawn)	none
Cc1c(C(=O)NCC2CCCO2)oc2ccccc12 (stereo not drawn)	none (no result: Shiga inhibitor, CHX counter)
CCC(=O)N1CCC(c2ccc(OC)cc2)=N1	Shiga inhibitor 38, CHX counter 36
CCCC(c1nnnn1CC(=O)OCC)N(Cc1cc2ccc(C)cc2[nH]c1=O)C1CCCC1 (stereo not drawn)	Pf growth 96h inconclusive
O=C(NCC1CCCO1)c1ccc(C(=O)NCC2CCCO2)cc1 (stereo not drawn)	Pf growth 96h 0.47µM
O=C(Nc1ccc2c(c1)OCCO2)C(c1ccncc1)n1c(=O)c(-c2cc3ccccc3[nH]2)nc2ccccc21 (stereo not drawn)	none (no result: Pf growth 48h, Shiga inhibitor, HCV inhibitor, CHX counter, Pf growth 96h)
O=[N+]([O-])c1ccc(C2Oc3ccccc3C3CC(c4ccccc4)=NN32)s1 (stereo not drawn)	Shiga inhibitor 114, HCV inhibitor inconclusive, CHX counter 61, Pf growth 96h inconclusive (no result: AMA1-RON2 inh)
c1ccc2c(N3CCCCC3)nc(N3CCCC3)nc2c1	Pf growth 48h 13.1µM, HCV inhibitor 3.16µM, Pf growth 96h 4.65µM
CC(C)(C)c1ccc(/C=C/C(=O)Nc2cccnc2)cc1	Shiga inhibitor 70, CHX counter 29
Cc1ccc(-c2nc(C#N)c(N3CCC(C)CC3)o2)cc1	HCV inhibitor inconclusive, CHX counter 17, AMA1-RON2 inh inconclusive
Cc1csc(NC(=O)C2CCCCC2)n1	CHX counter 24 (no result: Shiga inhibitor)
O=C(Nc1ccc2oc(-c3cccnc3)nc2c1)c1ccc2c(c1)OCCO2	Pf growth 48h 8.3µM, Pf growth 96h inconclusive
O=C(CN1CCCc2ccccc21)NC(=O)NC1CCCCC1	Pf growth 48h inconclusive
O=C(CCNc1ccc(F)cc1)c1cc2ccccc2o1	HCV inhibitor inconclusive, AMA1-RON2 inh inconclusive
Cc1ncoc1C(=O)Nc1ccc(Oc2ccccc2)cc1	Shiga inhibitor 153.3, HCV inhibitor inconclusive, CHX counter 53.6
